# PubChem BioAssay (NCI)
# This is part of a sample that, as a whole, favours compounds with a hit. Of some 83,000 tested, about 20% had one in any assay.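 Negative percent growth values reflect cell death: -40 means 40% of the cells present at the start died, and -100 means all died.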 Unmarked numbers belong to inactive results. The source made the active and inactive calls. How the source made its calls: active means growth percent below 10; inactive means the rest.
# System: MDA-MB-468 breast
# Experiment: NCI-60 one-dose screen, 48 h (100 = growth as untreated, 0 = no growth, -100 = all killed)
# Conditions: 10 µM unless noted
row,SMILES,growth
1,ClC(Cl)c1nc(-c2cccs2)n2nc(-c3ccccc3)cc2n1,-56.4% (active)
2,CN(C)CCCOc1ccc(C(=C(c2ccccc2)C2CCCC2)c2ccc(OCCCN(C)C)cc2)cc1,-78.9% (active)
3,N#Cc1nc(C#N)c(Sc2ccccc2)c(Sc2ccccc2)c1Sc1ccccc1,-73.9% (active)
4,CCCCCCCCCCCC[n+]1ccccc1 (tested in a mixture with another compound),-37.6% (active)
5,CC(=O)Nc1nc(C)c(C(=O)NNC(=O)Nc2ccccc2)s1,61.4%
6,CC1(C)NC(=S)NC1=O,109%
7,O=C1CN(Cc2ccc(C(=O)NO)cc2)C(=O)[C@@H](Cc2ccccc2)N1,109%
8,Oc1ccc(CN2CCC(N3CCOCC3)CC2)c2cccnc12,36.6%
9,COc1ccc(-c2nc(N/N=C/c3c[nH]c4ccccc34)nc(N3CCOCC3)c2C#N)cc1,97.8%
10,CNC(=O)c1c(NC(=O)c2ccc(C(C)(C)C)cc2)sc2c(CN(C)C)c(O)ccc12,-60.5% (active)
11,CSc1nc2c(c(=O)[nH]1)C1(C(=O)Nc3ccccc31)c1c(nc(SC)[nH]c1=O)N2,93.1%
12,O=C(Nc1ccc(NC(=O)c2cc(=O)[nH]c3ccccc23)cc1)Nc1cccc(Cl)c1,64.4%
13,CC(C)C1CCC(C)C(O)C1 (centres undefined),98.5%
14,NCCNc1nc(Nc2ccc(-c3nc4ccccc4[nH]3)cc2)c2cn[nH]c2n1,57.2%
15,CCCCCCCCCCCCCCCCOCCCOP(=O)(O)C1CCCN(O)C1=O (centres undefined),-7.42% (active)
16,C=CC(=O)NCCOc1cccc(Nc2cc(NCCCNC(=O)C3CCC3)c(Br)cn2)c1,-59.5% (active)
17,COc1ccc2c(c1)c(-c1nc(-c3cn(C)c4ncccc34)cs1)cn2CCO,-16.8% (active)
18,C=CCS(C)(=O)=O,95.9%
19,CC(C)=CCC[C@](C)(O)[C@H]1CC[C@]2(C)[C@@H]1CC[C@@H]1[C@@]3(C)C/C(=C/c4ccccc4)C(=O)C(C)(C)[C@@H]3CC[C@]12C,94.7%
20,Cc1ccc(CCC(=O)Nc2ncc(Cc3cc(Cl)ccc3Cl)s2)o1,7.55% (active)

row,SMILES,growth
1,O=C1/C=C/[C@@H](O)[C@@H]2C[C@@H](O)C[C@H]2/C=C/CCCCO1,-36.1% (active)
2,CN(C(=O)c1ccccc1)N(C)C(=O)c1ccccc1,120%
3,O=C(Cc1nc2cc(Cl)c(Cl)cc2nc1CC(=O)c1ccccc1)c1ccccc1,-55% (active)
4,COc1cc2cc(Oc3ccc(NC(=O)Nc4ccc(Cl)c(C(F)(F)F)c4)cc3)c(C)nc2cc1OCCN1CCCCC1,-72.3% (active)
5,CCN(CC)c1ccc(Nc2ccc(CC(=O)c3ccccc3)cc2)cc1,85.2%
6,CCOC(=O)C(C)(C#N)C1C=CCCC1 (centres undefined),75.6%
7,Brc1ccccc1/C=N/Nc1nc(N/N=C/c2ccccc2Br)nc(N2CCOCC2)n1,90.3%
8,COc1ccc(Sc2[nH]c(C=O)c3ccccc23)cc1,9.32% (active)
9,CC1(C)CC2=C3C=C[C@@H]4[C@@]5(C)CC[C@H](O)C(C)(C)[C@@H]5CC[C@@]4(C)[C@]3(C)CC[C@@]2(C(=O)O)CC1=O,81.4%
10,COc1ccc(/C=N/NC(N)=S)c(OC)n1,86.4%
11,OC(COc1cccc2ccccc12)CN1CCN(c2ccccc2)CC1 (centres undefined),77.6%
12,C#CCOc1cccc(Nc2ncnc3c(NC(=O)C=C)cccc23)c1,-15.2% (active)
13,CCOc1ccc(NC(=O)c2cc(OC)c(OC)c(OC)c2)cc1,8.51% (active)
14,Clc1ccc2oc3c(OCCCn4ccnc4)c4ccccc4nc3c2c1,66.5%
15,O=C1C(c2ccccc2)=C(N2CCc3ccccc32)OC1(Cl)Cl,78.4%
16,c1ccc(CC(NCCNC(Cc2ccccc2)c2ccccc2)c2ccccc2)cc1 (centres undefined),-32.9% (active)
17,FC(F)(F)c1[nH]ncc1-c1nc2ccc3n[nH]c(C#Cc4cccnc4)c3c2c2c1CCCC2,73.9%
18,Cc1nc(N)sc1-c1csc(Nc2ccc(C(F)(F)F)cc2)n1,-28.9% (active)
19,Cc1nc2ccccc2n1CC1NC(=O)NC1=O (centres undefined),97.6%
